From paper PMC4552634, “A New Set of Chemical Starting Points with Plasmodium falciparum Transmission-Blocking Potential for Antimalarial Drug Discovery” (PLoS ONE, 2015) come the findings set out here.

In this test the test system is P. falciparum stage V gametocytes. Details: BacTiter-Glo ATP luminescence viability of purified stage V gametocytes in 384-well plates, per cent inhibition versus DMSO. The following applies: 48 h, 5 µM, inhibitor.

Where two headings read alike, the source gives them in different places. About 3,200 (25%) of roughly 13,000 compounds showed an effect of 50% or more. The list shows a part of the results.

As for `O=c1ccc2ccc(F)c3c2n1CC3CN1CCC(NCc2ccc(-c3cccc(Cl)c3)nc2)CC1` (centres unmarked) [TCMDC-134409], the “% Inhibition” value is on record as -72.08%.
Still for that read-out and setting: to `O=C(c1cc(-c2cccs2)[nH]n1)N1CCN(S(=O)(=O)c2ccc(Br)cc2)CC1` [TCMDC-124703] belongs 15.64%; to `Cn1cnc(CCNC(=O)c2cccc(-c3cccc(-c4nc5cc(C(F)(F)F)ccc5[nH]4)c3)c2)c1` [TCMDC-132496], 22.81%.
The same measure, in the same setting: to `O=C(/C=C/c1ccc(Cl)cc1)NCCCCCN1CCN(C(=O)C=Cc2ccc(Cl)c(Cl)c2)CC1` [TCMDC-135914] belongs 71.52%; to `C=C[C@H]1CN(CCCCCCC)CC[C@H]1CC(=O)Nc1cnnc2ccc(OC)cc12` [TCMDC-139791], 45.94%.
Turning to `CC(=O)N/N=C/[C@H](CCc1ccccc1)NC(=O)[C@H](CC(C)C)NC(=O)c1cccc(OCCN2CCOCC2)c1` [TCMDC-135972], the “% Inhibition” value is 30.82%.
Still for that read-out and setting: to `c1ccc(Oc2ccc(Nc3ccnc4ccc(-c5ccccn5)cc34)cc2)cc1` [TCMDC-138118] belongs -22.81%.
Same read-out and setting: for `Cc1cc(-c2ccc3c(c2)CCN(CCCOc2ccc4c(c2)CCN4C(=O)/C=C/c2ccccc2Cl)CC3)no1` [TCMDC-141470] the value was 81.48%; for `CC(C)c1sc(N2CCN(C)CC2)nc1C(=O)Nc1cccc2c1CCCC2` [TCMDC-134303], -19.32%.
`CCCNC(=O)Nc1cc2cc(-c3cccc(CN4CCCCC4)c3)ccc2n2c(C)nnc12` [TCMDC-136740]: the “% Inhibition” value came out at 104.3%.
The same measure, in the same setting: for `CCCCN(CCCC)CCCN(CCCN(CCCC)CCCC)c1cc(C)nc(Nc2ccc3cc(Br)ccc3c2)n1` [TCMDC-138005] the value was 117%; for `Fc1cccc(COc2ccc(Nc3ncnc4ccc(C#C[C@H]5CCCN5)cc34)cc2Cl)c1` [TCMDC-135437], -6.979%; for `COCc1nc(N)nc(N)c1-c1ccc(Cl)c(Cl)c1` [TCMDC-137373], -9.797%.
`COc1ccc2nccc([C@@H](O)CN3CCC(NCc4nc5c(cc4Cl)SCC(=O)N5)C(F)C3)c2c1` (some centres unmarked) [TCMDC-141679]: the “% Inhibition” value (% Inhibition) is listed as -19.09%.
On to `CN(C)CCCn1cc(C(=O)OC2CC3CCC(C2)N3C)c2cc(-c3ccccc3)ccc21` (stereo not drawn) [TCMDC-139094], for which the “% Inhibition” value amounted to 100.6%.
The same measure, in the same setting: for `O=C(N1CCN(c2ccnc3cc4c(cc23)N(Cc2ccccc2)CC4)CC1)C(F)(F)F` [TCMDC-140138] the value was 5.48%; for `CC1=C(C(=O)Nc2cc3cn[nH]c3cc2F)C(c2cccc(O)c2F)CC(=O)N1` (centres unmarked) [TCMDC-136296], 76.63%; for `Oc1ccc2[nH]c(-c3cccc(F)c3)nc2c1CN1CCC(O)(c2ccccc2)CC1` [TCMDC-136359], -19.77%.
In the case of `COc1ccccc1N1CCN(C(C(=O)NCc2cccc(F)c2)c2ccc(C)cc2)CC1` (centres unmarked) [TCMDC-135502], the “% Inhibition” value was 14.65%.
Still for that read-out and setting: for `COc1cccc(-c2cc3nc4c(c(NCCCn5ccnc5)n3n2)CCCC4)c1` [TCMDC-124388] the value was -20.83%; for `COc1ccc(CNC2CCN(C)CC2)cc1-c1ccc(OC)c(S(=O)(=O)NCc2ccccc2)c1` [TCMDC-132249], 105.1%.
Same read-out and setting: for `C=CCn1c(Cc2ccccc2)nnc1Sc1ccc(C#N)c([N+](=O)[O-])c1` [TCMDC-135614] the value was 45.02%; for `CCn1c(-c2nonc2N)nc2cnc(Oc3cccc(NC(=O)c4ccc(OCCN(C(C)C)C(C)C)cc4)c3)cc21` [TCMDC-135777], -15.21%.
Still for that read-out and setting: to `O=S(=O)(NCCN1CCCC1)c1ccc(-c2cccc(CNCCc3cccs3)c2)cc1` [TCMDC-132374] belongs 64.21%; to `O=C(COc1ccccc1)NC1CCN(c2ccnc3cc(Cl)ccc23)C1` (centres unmarked) [TCMDC-133669], -12.2%; to `O=C(NC1CC1)c1ccc(N2CCC(COc3cccc(F)c3)CC2)nc1` [TCMDC-134029], 11.49%.
On to `CN1CCN(c2ccnc3ccc(NC(=O)c4ccc(Cl)c(Cl)c4)cc23)CC1` [TCMDC-139350], for which the “% Inhibition” value came to 4.304%.
The same measure, in the same setting: to `O=C(/C=C/c1ccc(Cl)c(Cl)c1)NCCCN1CCC(c2c[nH]c3ccccc23)CC1` [TCMDC-139332] belongs 45.36%.
For `CCCCn1c(Sc2ccc(C#N)c([N+](=O)[O-])c2)nnc1-c1cccc(Cl)c1` [TCMDC-135579], the “% Inhibition” value worked out at 86.95%.
On to `CCCCc1cc(NCC)nc(Nc2cccc(OC)c2)n1` [TCMDC-133993], for which the “% Inhibition” value is 0.878%.
On the same count and under the same terms, to `Cc1noc(C)c1-c1cccc(CNCc2ccc(-c3ccc(-c4nc5cc(F)ccc5[nH]4)cc3)cc2)c1.O=C(O)C(F)(F)F` [TCMDC-133057] belongs 12.39%; to `COc1ccc(CCN(C)CCCOc2ccc(NC(=O)COc3cccc4sc5ccccc5c(=O)c34)cc2)cc1OC` [TCMDC-132117], 17.11%; to `O=C(CN1CCN(C(=O)c2ccco2)CC1)Nc1ccc(Br)cc1Cl` [TCMDC-124619], -12.46%.
The same measure, in the same setting: to `Oc1ccc(CCNc2nc(NCc3ccccc3-c3ccc(C(F)(F)F)cc3)nc(NC3CCNCC3)n2)cc1` [TCMDC-133387] belongs 26.8%; to `CO/C(=C\C=C\c1cc2cc(Cl)c(Cl)cc2[nH]1)C(=O)NCCCN1CC(C)N(C)CC1C` (stereo not drawn) [TCMDC-139044], -57.76%; to `N#Cc1cccc(NC(=O)Nc2cccc(-c3cccc(-c4nc5ccccc5[nH]4)c3)c2)c1` [TCMDC-133193], -45.89%.
Take `O=C(Nc1ccnc2ccccc12)NC1CCN(CCc2ccccc2)CC1` [TCMDC-139687]: the “% Inhibition” value came to 38.02%.
Same read-out and setting: for `O=C(Nc1ccc(-c2nc3ccccc3[nH]2)cc1)c1ccc([N+](=O)[O-])s1` [TCMDC-123726] the value was 9.602%; for `O=C(Nc1ccc(OC2CCN(Cc3ccc(F)cc3)CC2)c(Cl)c1)c1ccsc1` [TCMDC-133745], -5.727%.
As to `O=C(NCCc1ccccc1)N(Cc1ccccc1-c1cccc(CNC2CCCC2)c1)C1CCN(Cc2ccccc2)CC1` [TCMDC-140612], the “% Inhibition” value is on record as 64.34%.
As for `COc1ccc2nc(N3CCN(C(=O)OC(C)(C)C)CC3)nc(NCCCc3ccccc3)c2c1` [TCMDC-138361], the “% Inhibition” value is 104.5%.
On the same count and under the same terms, for `COc1cc2c(cc1COc1ccccc1)CCN1Cc3cc(OC)c(OC)cc3CC21` (stereo not drawn) [TCMDC-141984] the value was -4.56%.
Still for that read-out and setting: to `Cc1cc(N[C@@H](CC(C)C)C(=O)NCc2cccs2)nc(NCCc2ccc(F)cc2)n1` [TCMDC-134794] belongs 46.14%.
Same read-out and setting: to `COc1ccc(NC(=O)[C@H](Cc2ccccc2)Nc2cc(C)nc(Nc3ccccc3)n2)cc1` [TCMDC-134733] belongs -3.042%.
`N#Cc1ccc(N2CCN(Cc3ccc(-c4ccc(-c5nc6cc(C(F)(F)F)ccc6[nH]5)s4)cc3)CC2)nc1.O=C(O)C(F)(F)F` [TCMDC-133110]: the “% Inhibition” value is given as -11.35%.
On the same count and under the same terms, to `CCCCN(Cc1cc(Cl)c(OC)c(OC)c1)c1ccc(C(O)(C(F)(F)F)C(F)(F)F)cc1` [TCMDC-135446] belongs 54.26%; to `CCCCNC(=O)[C@H](CC1CCCCC1)NC(=O)c1ccc(O)c(-c2cccc(C(F)(F)F)c2)c1` [TCMDC-140812], 31.87%; to `CCN(CC)CCN(Cc1ccc(-c2ccc(C(F)(F)F)cc2)cc1)C(=O)Cn1c(CCc2ccc(F)c(F)c2F)nc(=O)c2cccnc21` [TCMDC-141002], 20.31%.
Same read-out and setting: for `O=C(Nc1ccc2c(c1)OCO2)c1cc(-c2cccnc2)nc2ccc(Cl)cc12` [TCMDC-125213] the value was -64.78%; for `FC(F)(F)CNc1nc(Nc2ccc3ncccc3c2)nc2[nH]ccc12` [TCMDC-132120], 26.12%.
The same measure, in the same setting: for `COc1cc2ccccc2c(CNCCCCCCNCc2c(OC)c(OC)cc3ccccc23)c1OC` [TCMDC-137795] the value was 103.3%.
With `Cc1cc(Nc2ccc(C)c(Cl)c2)n2ncnc2n1` [TCMDC-123501], the “% Inhibition” value was -28.24%.
On the same count and under the same terms, for `Cc1cccn2c(=O)c3cc(C(=O)NCc4cccnc4)c(=N)n(CCc4ccccc4)c3nc12` [TCMDC-125663] the value was 86.68%.
